Compound activity from PubChem.
In the library only some 4.3% were active in any assay of this set; here they are far more common.
GRIN3A LBD mod: binders of NR3A ligand-binding domain, primary screen, biophysical, differential scanning fluorimetry, uHTS. Tm shift relative to glycine control, % at 25 µM. AID 1259313, 2017. hit rate 2.5% among 340,000. NR3A LBD differential scanning fluorimetry, Tm shift; 0% = protein alone, 100% = glycine-bound protein;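 active = melting temperature shift of at least 10% of the positive control shift, at one fixed dose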
ADAM10 inh: human ADAM10 inhibitors, primary screen, biochemical, QFRET, HTS | Disintegrin and metalloproteinase domain-containing protein 10 (Homo sapiens), O14672 | recombinant ADAM10, EDANS/DABCYL FRET peptide cleavage, 3 h | inhibition, % at 7 µM | hit rate 0.62% among 370,000 | AID 720582, 2013;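 active = inhibition above a per-campaign cutoff equal to the mean of compounds falling between control-based bounds plus 3 SD, cut at about 20% in these data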;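 note: 0% = DMSO wells while the 100% control is not disclosed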
FAS-TE inh: FAS thioesterase domain inhibitors, primary screen, biochemical, fluorescence intensity, uHTS | Fatty acid synthase (Homo sapiens), P49327 | hit rate 0.67% among 360,000 | recombinant FAS-TE, OMFH fluorogenic substrate, fluorescence endpoint | inhibition, % at 15 µM;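 active = compounds whose normalised, plate-corrected inhibition of enzyme fluorescence in the single-dose primary screen is 50% or more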;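 note: 0% = DMSO with enzyme and 100% = substrate without enzyme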
ADAM17 inh: ADAM17 inhibitors, primary screen, biochemical, QFRET; recombinant ADAM17, EDANS/DABCYL FRET peptide cleavage; hit rate 0.83% among 370,000; Disintegrin and metalloproteinase domain-containing protein 17 (Homo sapiens), P78536; AID 720648, 2013; inhibition, % at 6.95 µM;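 active = inhibition above the mean of compounds lying between control limits plus 3 SD, set per campaign, cut at about 8.5% in these data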;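 note: 0% = DMSO-only wells as the low control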
Target sequence (P78536 215-824 limits assumed): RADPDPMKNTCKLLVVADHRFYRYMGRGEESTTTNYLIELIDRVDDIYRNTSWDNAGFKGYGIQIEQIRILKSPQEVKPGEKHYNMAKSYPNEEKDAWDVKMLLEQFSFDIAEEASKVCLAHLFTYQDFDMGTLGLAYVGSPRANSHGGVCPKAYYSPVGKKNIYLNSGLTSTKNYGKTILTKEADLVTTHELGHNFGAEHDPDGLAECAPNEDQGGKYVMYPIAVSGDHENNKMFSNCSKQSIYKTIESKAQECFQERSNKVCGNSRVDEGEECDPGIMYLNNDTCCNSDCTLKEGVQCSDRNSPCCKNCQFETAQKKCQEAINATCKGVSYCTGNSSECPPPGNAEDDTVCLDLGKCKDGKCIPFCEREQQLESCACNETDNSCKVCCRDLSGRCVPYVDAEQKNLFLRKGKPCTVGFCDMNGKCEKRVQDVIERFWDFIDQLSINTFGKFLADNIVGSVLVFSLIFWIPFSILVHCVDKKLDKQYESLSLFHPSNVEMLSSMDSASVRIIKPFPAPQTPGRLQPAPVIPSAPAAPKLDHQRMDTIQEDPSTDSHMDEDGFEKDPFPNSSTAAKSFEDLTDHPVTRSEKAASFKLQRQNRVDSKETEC
HGIII-sPLA2 inh: human group III sPLA2 inhibitors, primary screen, biochemical, QFRET, BODIPY PC-A2 liposome substrate; Group 3 secretory phospholipase A2 (Homo sapiens), Q9NZ20; QFRET BODIPY PC-A2 liposome hydrolysis, fluorescence; inhibition, % at 12.2 µM; AID 743126, 2013; hit rate 0.56% among 370,000;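 active = inhibition above mean plus 3 SD of compounds lying within the high and low control bounds, cut at about 19% in these data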;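 note: 0% = median of test compound wells and 100% = no enzyme DMSO wells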
Active calls of the source: *; x = not tested or not shown.

SMILES	GRIN3A LBD mod	ADAM10 inh	FAS-TE inh	ADAM17 inh	HGIII-sPLA2 inh
CN(Cc1ccccc1)C(=O)OCc1cn(Cc2cc(F)ccc2F)nn1	x	0	x	-2	-3
C=CC[C@]1(c2ccccc2)C(=O)N2C[C@H]3CON(C)[C@H]3C[C@H]2c2ccccc21	x	-7	x	-4	-3
O=C(N/N=C/c1cccnc1)c1cccc(NC(=O)c2ccc(Cl)cc2)c1	16*	x	-4	x	x
Cc1cccc(NC(=S)N/N=C/c2cccc([N+](=O)[O-])c2)c1	150*	x	24	x	x
CN1/C(=C\C(=O)Nc2ccc(Br)cc2)C(C)(C)c2ccccc21	19*	-4	27	7	15
CCOC(=O)/C(C(=O)Nc1ccccc1Br)=C1/NC(C)(C)Cc2ccccc21	13*	-7	27	-3	4
CC(=O)Nc1ccc(Nc2nc(C(F)(F)F)nc3c2nnn3Cc2ccccc2Cl)cc1	13*	-2	26	-1	-5
Cc1c(C(=O)N2CCc3ccccc32)oc2ccccc12	14*	8	25	2	-2
Cc1ccc(C(=O)NCC(=O)NCC(=O)OCc2ccc(Oc3ccc([N+](=O)[O-])cc3)cc2)cc1	0	14	20	3	-41
O=[N+]([O-])c1ccc(N/N=C/c2cccnc2)cc1	12*	11	7	0	-1
CCOC(=O)c1nnn(-c2nonc2N)c1CN1CCCCCC1	2	0	-5	2	3
Cc1ccccc1NC(=O)c1cccc2c1-c1ccccc1C2=O	x	-2	x	-2	1
FC(F)(F)c1ccc2nc(CNc3nc(N4CCOCC4)nc4c3ncn4-c3ccsc3)[nH]c2c1	x	5	x	1	-9
CCCCCn1nnnc1C1(C)CN(S(C)(=O)=O)CC(=O)N1Cc1ccco1 (configuration not stated)	x	0	x	1	-3
C/C(N)=C(/C#N)C(=O)COC(=O)c1cc(-c2ccc(Br)cc2)nc2ccccc12	18*	-13	28	-1	-3
Cc1ccc(-c2[nH]nc(N)c2N=Nc2cccc(Cl)c2C)cc1	28*	7	20	4	-9
Nc1nc(=S)[nH]c2c1C1(CCCCC1)Cc1ccccc1-2	13*	-27	-2	-6	1
O=C(N/N=C/c1c[nH]c2ccccc12)c1cc(Br)ccc1O	34*	-39	1	-11	-8
O=C(CCNc1ccc(Cl)cc1)c1cccs1	-8	3	6	2	-2
N#CC1=C(SCC(=O)NC23CC4CC(CC(C4)C2)C3)NC(=O)C(C#N)C12CCCCC2 (configuration not stated)	12*	-7	35	-2	11
COc1cccc(Oc2cn[nH]c2-c2ccc(O)cc2O)c1	28*	16	-164	-1	-70
CCCCCCCCN1C(=O)[C@@H](CC(=O)NCc2ccccc2)C[C@@]2(C(=O)OC)C1=C[C@H](COCc1ccccc1)O[C@@H]2C	x	2	x	1	-20
O=[N+]([O-])c1ccccc1N/N=C/c1c[nH]c2ccccc12	16*	-3	31	-2	14
Cc1cc(C)cc(N2C(=O)CC(N3CCOCC3)C2=O)c1 (configuration not stated)	11*	-4	-8	-2	6
CCc1ccccc1NS(=O)(=O)c1ccc2[nH]cc(C(=O)NC3CCCC3)c(=O)c2c1	11*	-1	24	0	-26
SMILES	GRIN3A LBD mod	ADAM10 inh	FAS-TE inh	ADAM17 inh	HGIII-sPLA2 inh
O=C(Nc1ccc2c(c1)CCC2)c1cc(S(=O)(=O)Nc2ccc(F)cc2)c(Cl)cc1Cl	31*	-4	20	-2	2
COc1cc(Nc2cc(C)n(-c3cc(OC)cc(OC)c3)c(=O)c2)cc(OC)c1	x	-11	x	-4	2
Cn1c(O)c(/C=N/NC(=O)c2cc3ccccc3cc2O)c2ccccc21	21*	-5	29	-2	0
O=C(Nc1cccc(S(=O)(=O)N2CCOCC2)c1)c1ccc(Cl)c([N+](=O)[O-])c1	0	1	37	6	0
COc1ccccc1C(=O)Nc1ccnn1C1CCN(C/C=C/c2ccccc2)CC1	13*	-3	-3	-11	-17
COC(=O)c1c(-c2ccc(OC)cc2)oc2ccc(-c3ccc(OC)nc3)cc12	0	-13	20	-4	-5
CCCCOc1ccc(-c2cnc3ccccc3n2)cc1	22*	-28	10	-12	9
Cc1cc(N=O)no1	x	0	x	-2	4
CCOC(=O)c1sc(/N=C/c2ccc(O)cc2O)cc1C	14*	3	-5	5	5
CCCCc1ccc(NC(=S)NCc2cccc(OC)c2)cc1	11*	19	37	6	-18
O=C(O)c1cccc(-c2ccc(/C=N/Nc3ccc([N+](=O)[O-])cc3)o2)c1	12*	8	2	3	-40
CCCC1CCC2(CC1)CCC2OC(=S)Nc1ccccc1Br (configuration not stated)	x	3	x	-2	0
COc1ccc(OC)c(S(=O)(=O)N2CCCC(C(=O)Nc3c(C)n(C)n(-c4ccccc4)c3=O)C2)c1 (configuration not stated)	x	-1	x	-1	1
O=C(Cc1ccccc1)Nc1ccccc1Sc1ccccc1	6	6	19	0	-2
COc1ccc(CN(C)C(=O)C2CCCN(c3nc4ccccc4o3)C2)cc1 (configuration not stated)	x	3	x	2	-3
COC(=O)[C@]12C[C@H](CC(=O)NCc3cccc4ccccc34)C(=O)N(Cc3ccccc3)C1=C[C@H](C1CCCC1)O[C@@H]2C	x	5	x	1	-18
O=C(CSc1nnc(-c2cccnc2)n1Cc1ccco1)Nc1cc(Cl)ccc1F	x	4	x	3	-7
OC1(Cc2ccccc2)CCN(c2ncnc3sccc23)CC1	x	4	x	1	-1
O=C(Nc1cccc(-n2cnnn2)c1)c1ccoc1COc1ccc(Cl)cc1	21*	4	36	2	-7
C=CCNC(=O)CSc1nc2c(c(=O)[nH]1)CCCC2	x	-6	x	3	4
CCOc1ccc(-n2c(SCC(=O)Nc3ccccc3-c3ccccc3)nnc2-c2cccs2)cc1	x	16	x	6	-11
